# An excerpt weighted towards active compounds, which were near 2.4% of everything screened.
# MEKK2 WT-MEK5 = modulators of MEK5 binding to wildtype MEKK2, primary screen, biochemical, multiplex bead flow cytometry, Alexa488-MEK5 | Mitogen-activated protein kinase kinase kinase 2 (Homo sapiens), Q9Y2U5 | Alexa488-MEK5 binding to MEKK2 WT; actives lie on both sides | binding response (% of control), % at 10 µM | 1.1% of 290,000 active | AID 1531, 2009; in the data active means binding response below about 67% or above about 130%
# MEKK2 mut-MEK5 = MEK5 binding signal on mutant MEKK2 PB1, primary screen, biochemical, multiplex bead flow cytometry, Alexa488-MEK5 | Alexa488-MEK5 binding to MEKK2 mutant | percent response, % at 10 µM | 0.35% of 290,000 active | AID 1530, 2009; in the data active means percent response above about 24%, passing the limit was not always enough
# Arbovirus inh = antivirals against arbovirus infection, primary screen, cell-based, full library, 10K replicate subset; arbovirus infection cell-based antiviral screen; inhibition, % at 10 µM; 0.37% of 200,000 active; in the data active means inhibition above about 30%
# Pf gametocyte = late stage P. falciparum gametocyte viability inhibitors, primary screen, ATP luminescence, HTS | P. falciparum stage V gametocytes, 24 h | inhibition, % at 10.9 µM | 0.065% of 150,000 active;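 active means inhibition above the mean plus 3 SD of compounds within the control limits, set per campaign, cut at about 38% in these data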;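 further: 0% = DMSO wells and 100% = medium only without gametocytes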
# MEKK3 PB1 HTS = modulators of MEKK3-MEK5 PB1 binding, primary screen, biochemical, wildtype MEKK3, multiplex bead flow cytometry, Alexa488-MEK5; Mitogen-activated protein kinase kinase kinase 3 (Homo sapiens), Q99759; binding response (% of control), % at 10 µM; bead-based flow cytometry, Alexa488-MEK5 binding to MEKK3; actives lie on both sides; 0 = blocked by unlabeled MEK5, 100 = vehicle; 1.4% of 290,000 active;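 active means binding response more than 3 SD above or below the average of its plate-row segment, actives on both sides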;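 further: Alexa488 bead fluorescence after subtracting the streptavidin-only scavenger bead signal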
# Target sequence (Q99759 whole entry, looked up): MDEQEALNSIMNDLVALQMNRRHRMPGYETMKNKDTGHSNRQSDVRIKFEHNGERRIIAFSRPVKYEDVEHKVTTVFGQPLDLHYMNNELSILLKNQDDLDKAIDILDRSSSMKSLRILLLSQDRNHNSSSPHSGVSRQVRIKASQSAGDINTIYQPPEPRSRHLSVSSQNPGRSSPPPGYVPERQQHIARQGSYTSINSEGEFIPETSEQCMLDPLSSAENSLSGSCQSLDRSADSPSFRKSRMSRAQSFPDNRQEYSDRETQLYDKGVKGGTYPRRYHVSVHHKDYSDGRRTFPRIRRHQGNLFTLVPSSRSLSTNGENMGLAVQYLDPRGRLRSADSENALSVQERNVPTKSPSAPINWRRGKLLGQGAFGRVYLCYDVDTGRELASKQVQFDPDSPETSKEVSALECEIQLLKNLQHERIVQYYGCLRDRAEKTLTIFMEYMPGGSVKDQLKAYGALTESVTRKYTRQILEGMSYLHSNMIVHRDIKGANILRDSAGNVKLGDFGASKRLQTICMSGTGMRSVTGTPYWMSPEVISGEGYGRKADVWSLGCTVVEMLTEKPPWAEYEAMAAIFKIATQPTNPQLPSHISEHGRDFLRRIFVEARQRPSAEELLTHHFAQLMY
# An asterisk follows results filed as active; x = no result shown; [ ] = remark or other dose.
SMILES,MEKK2 WT-MEK5,MEKK2 mut-MEK5,Arbovirus inh,Pf gametocyte,MEKK3 PB1 HTS
COc1ccc(Cn2c(C)c(C)c(C#N)c2NC(=O)Nc2cccc(Cl)c2)cc1,107,5,79*,-38,105
CN(C)c1nnnn1-c1ccccc1Oc1ncc(C(F)(F)F)cc1Cl,95,-3,13,x,105
N#Cc1c(C(F)(F)F)cc(-c2ccc(Cl)cc2)[nH]c1=O,113,5,43*,-15,116
CCN(CC)CCN(C(=O)/C=C/c1cccs1)c1nc2ccc(C)cc2s1,160*,17,x,x,105
C/C(=N\NC(=O)c1ccccc1)c1ccc(NC(=O)c2cccs2)cc1,109,11,26,-17,100
CC(c1ccccc1)N1C(=O)C2C3C=CC(C4CC34)C2C1=O (centres undefined),97,-10,-1,7,100
O=C(CSCc1ccccc1)Nc1cccc(C(=O)Nc2ccccc2C(=O)O)c1,105,7,31*,x,106
C=CCc1cccc2cc(C(=O)Nc3ccccc3C(=O)O)c(=O)oc12,97,-4,32*,x,96
O=C(O)C(Oc1ccc2cc(-c3ccc(Cl)cc3)c(=O)oc2c1)c1ccccc1 (centres undefined),106,3,x,-72,106
COc1ccc(C(=O)NCCNC(=O)c2ccc(OC)cc2)cc1,x,x,x,-7,x
Cc1onc(-c2ccccc2)c1NC(=O)N(CCC#N)Cc1ccccc1,97,7,x,-2,98
O=C(COC(=O)C1COc2ccccc2O1)Nc1cccc(S(=O)(=O)N2CCCCC2)c1 (centres undefined),99,0,21,1,98
Cc1cccc(C(C)C)c1NC(=O)C1CN(S(=O)(=O)c2ccccc2)CCN1S(=O)(=O)c1ccccc1 (centres undefined),103,16,-4,-3,102
CC(C)N(CCc1ccncc1)C(=S)Nc1ccc(F)c(Cl)c1,107,3,18,-13,104
CC1=CC(C)(C)n2c(O)c(N=NC(N)=S)c3cccc1c32,108,0,-5,10,146*
O=C(O)c1ccccc1C(=O)Nc1ccccc1,103,2,8,-4,101
O=C(CCCc1c[nH]c2ccccc12)NCc1cccs1,99,-6,-3,4,102
CCN(CC(=O)Nc1ccccc1SC)Cc1nc2ccccc2c(=O)[nH]1,84,-22,x,1,89
CCOC(=O)c1c(C)[nH]c(C(=O)NCCc2ccc(OC)c(OC)c2)c1C,106,16,x,x,103
O=S(=O)(Nc1cccc(-c2nc3cccnc3s2)c1)c1ccc2c(c1)OCCO2,117,8,31*,x,112
CC1CC(C)(C)CC2(C1)NC(=O)N(CC(=O)NCCc1c[nH]c3ccccc13)C2=O (centres undefined),111,5,32*,1,109
COc1ccc(F)cc1C(=O)C1CCCN(C(=O)CSc2ccccn2)C1 (centres undefined),105,2,35*,x,102
O=C(O)c1ccc(N=c2oc3cc(O)ccc3cc2C(=O)NCc2ccccc2)cc1,87,-8,5,42*,98
CCC1CCC(C(=O)NC(CCSC)C(=O)NCCc2ccc(S(N)(=O)=O)cc2)CC1 (centres undefined),102,2,x,x,103
CCN(CC)CCCNc1nc(SC)nc2sc3c(c12)CCN(C)C3,153*,30*,x,x,99
SMILES,MEKK2 WT-MEK5,MEKK2 mut-MEK5,Arbovirus inh,Pf gametocyte,MEKK3 PB1 HTS
CC(C)=CCN1CCN(Cc2nc(-c3ccccc3)cs2)CC1CCO (centres undefined),105,6,-4,2,105
C/C=C1\C(OC2OC(CO)C(O)C(O)C2O)OC=C(C(=O)OC)C1CC(=O)OCC1C(C)C(OC(=O)CC2C(C(=O)OC)=COC(OC3OC(CO)C(O)C(O)C3O)/C2=C\C)CC1C(CO)CO (centres undefined),66,4,2,x,67
O=C(Nc1nnc(-c2ccco2)o1)c1ccc([N+](=O)[O-])s1,106,6,-4,1,102
CC(C)(CC(=O)O)CC(=O)NCc1c(Cl)cccc1Oc1ccccc1,87,-22,x,9,90
CCCC1=NN2C(=N)/C(=C\c3cc(C)n(-c4cccc(C)c4)c3C)C(=O)N=C2S1,96,-1,33*,2,93
CCN(CCNC(=O)C1CCN(S(=O)(=O)c2c(C)noc2C)CC1)c1ccccc1,101,5,-6,-1,102
COc1cccc(C2=CC(c3ccc(N(C)C)cc3)n3ncnc3N2)c1 (centres undefined),104,0,46*,x,105
CC(C)[C@H](NC(=O)[C@@H]1CSC2c3ccccc3C(=O)N21)C(=O)NC1CCCCC1 (some centres undefined),102,1,x,x,111
Cc1ccc2nc(N(CCN(C)C)C(=O)c3ccc4c(c3)OCCO4)sc2c1,115,12,x,x,99
COc1ccc(C)c2sc(N(CCN(C)C)C(=O)/C=C/c3cccs3)nc12,145*,13,x,x,103
Cc1nnc(N2CCOCC2)c2nn(-c3cccc(Cl)c3)c(C)c12,80,85*,-3,-10,122
CCc1cc(C(=O)O)c(NC(=O)c2cc(OC)c(OC)c(OC)c2)s1,85,-12,76*,-2,90
CCSc1nnc(NC(=O)CSc2nnc(Cc3cccn3C)n2-c2ccc(F)cc2)s1,x,x,33*,x,x
O=C(N/N=C/c1ccc(O)c(O)c1O)/C(=C/c1ccc([N+](=O)[O-])cc1)NC(=O)c1ccccc1,86,-6,-4,40*,100
Nc1ccc(-c2c3ccc(=O)cc-3oc3cc(O)ccc23)cc1C(=O)O,132,27*,x,x,106
CS(=O)(=O)c1nsc2nc(=O)c(/C=C3\C=Nc4ccccc43)c(N)n12,103,-2,46*,-25,105
CCN(CC)CCNC(=O)C1CCN(S(=O)(=O)c2c(C)noc2/C=C/c2ccccc2F)CC1,136*,11,x,x,107
COc1ccc(C(=O)Nc2cc(Cl)ccc2C(=O)O)cc1,79,-19,47*,11,82
COc1ccc(C2=NN(C(=O)CSc3ncccn3)C(c3cccc(OC)c3OC)C2)cc1 (centres undefined),-7.0*,-27,0,x,87
Cc1ccc(-n2cccc2/C=C2\C(=N)N3N=C(C(C)C)SC3=NC2=O)cc1,100,-1,32*,-20,99
CCCn1cc(CN2CCc3ccc(NC(=O)C4CCCO4)cc3C2)c(C)n1 (centres undefined),107,9,x,x,105
CN(C)CCN(C(=O)c1ccc(S(=O)(=O)N2CCc3ccccc32)cc1)c1nc2ccc(F)cc2s1,124,14,x,x,102
CCCC12CN3CC(C)(CN(C1)C3c1ccco1)C2=O (centres undefined),84,-20,1,-3,93
Cn1cccc1Cc1nnc(SCC(=O)Nc2ccc(F)cc2)n1-c1ccc(F)cc1,100,0,7,x,102
O=S(=O)(Nc1ncccn1)c1ccc(NC(=S)NCCc2ccccc2)cc1,100,0,3,-20,101
Cc1c(C(=O)NC2CCCc3ccccc32)oc2ccc(S(=O)(=O)N3CCCC3)cc12 (centres undefined),99,2,-8,x,100
Cc1nn(C(C)C)c(C)c1CN1CCC(C(=O)Nc2cccc(-c3cccc(F)c3)c2)CC1,135*,9,x,x,99
